# Reference: PubChem BioAssay (EPA / NIEHS)
# Inconclusive results are not listed. Calls of active or inactive are those of the source. How the source made its calls, unless noted: active means hit-call score of the fitted dose curve at least 0.9, where 1 is the maximum; inactive means score below 0.9.
# Key:
# [1] = CCTE_Shafer_MEA_dev_firing_rate_mean: CCTE's Neural Network Formation Assay for Mean Firing Rate, Shafer Lab (AID 2284031);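 further: curve fitted for loss of firing so AC50 reflects decreased mean firing rate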
# How it was run: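 Steps: seed rat cortical cells (1.5 x 10^5/well) with laminin on PEI-coated MEA; dose day 0; record DIV 5/7/9/12, full media and compound exchange after DIV 5 and 9 recordings; compute well-mean firing rate AUC.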
# [2] = CCTE_Shafer_MEA_dev_per_burst_spike_percent: CCTE's Neural Network Formation Assay for Percent of Spikes in a Burst, Shafer Lab (AID 2284032);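 further: fitted as a decrease in burst spike percentage below DMSO baseline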
# How it was run: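 Value is trapezoidal AUC over recordings on days 5, 7, 9 and 12 of the well-mean fraction of spikes falling in single-electrode bursts; rat cortical cultures exposed continuously from plating, treatment renewed DIV 5 and 9, fitted downward against DMSO.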
# [3] = CCTE_Shafer_MEA_dev_active_electrodes_number: CCTE's Neural Network Formation Assay for Number of Active Electrodes, Shafer Lab (AID 2284040; active means hit-call score of the fitted dose curve at least 0.9, where 1 is the maximum;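 further: potency for loss of active electrodes versus DMSO so lower counts are hits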)
# How it was run: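 Counts electrodes per well firing at least 5 spikes/min, recorded on days 5, 7, 9 and 12 in rat cortical cultures dosed continuously from plating (treatment refreshed DIV 5, 9). Value is the area under the curve over recordings, fitted downward relative to DMSO.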
# [4] = CCTE_Shafer_MEA_dev_burst_rate: CCTE's Neural Network Formation Assay for Burst Rate, Shafer Lab (AID 2284042);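 further: potency for loss of burst rate below DMSO control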
# How it was run: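 Rat primary cortical cultures on PEI/laminin MEA; compound from plating, re-dosed at DIV 5, 9 media change. Single-electrode bursts/recording length, well mean of active electrodes; AUC over DIV 5–12 recordings; loss-of-signal vs DMSO.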
# [5] = CCTE_Shafer_MEA_dev_bursting_electrodes_number: CCTE's Neural Network Formation Assay for Number of Bursting Electrodes, Shafer Lab (AID 2284043; active means hit-call score of the fitted dose curve at least 0.9, where 1 is the maximum;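 further: potency is for loss of bursting electrodes relative to DMSO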)
# How it was run: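 Number of electrodes reaching ≥1 burst every 2 min was recorded at DIV 5, 7, 9 and 12 and collapsed as trapezoidal area under the curve. Cultures were rat cortical neurons on MEA plates, dosed continuously from plating with medium and treatment refreshed on DIV 5 and 9.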
# [6] = CCTE_Shafer_MEA_dev_per_burst_interspike_interval: CCTE's Neural Network Formation Assay for Burst Interspike Interval, Shafer Lab (AID 2284044);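 further: potency for a decrease of within-burst interspike interval below DMSO level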
# How it was run: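 Spontaneous activity of maturing rat cortical networks is recorded on DIV 5, 7, 9 and 12 under chronic compound exposure beginning at plating. Endpoint: burst interspike interval well-mean, collapsed into trapezoidal AUC and fitted in the negative direction relative to DMSO.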
# [7] = CCTE_Shafer_MEA_dev_burst_duration_mean: CCTE's Neural Network Formation Assay for Mean Burst Duration, Shafer Lab (AID 2284045);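 further: curve fitted for loss meaning shorter burst duration than DMSO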
# How it was run: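 Mean single-electrode burst duration (first to last spike), averaged over bursting electrodes per well, then integrated as area-under-curve across recordings at days 5, 7, 9 and 12. Rat cortical cultures on MEAs, compound present from plating, refreshed at feeds.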
# [8] = CCTE_Shafer_MEA_dev_interburst_interval_mean: CCTE's Neural Network Formation Assay for Mean Interburst Interval, Shafer Lab (AID 2284046);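 further: well-mean interburst interval of bursting electrodes as AUC over four recording days; curve fitted for decrease in interburst interval relative to DMSO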
# How it was run: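 Rat cortical neurons, 1.5 x 10^5 cells/well, 48-well MEA; compound from day 0 through DIV 12, media and treatment renewed DIV 5/9. Recordings DIV 5, 7, 9, 12; well-mean interburst interval → trapezoidal AUC, loss direction vs DMSO.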
# [9] = CCTE_Shafer_MEA_dev_inter_network_spike_interval_mean: CCTE's Neural Network Formation Assay for Mean Inter-network Spike Interval, Shafer Lab (AID 2284047)
# How it was run: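 Primary rat cortical neurons on PEI-coated 48-well MEAs (16 electrodes/well) were exposed from plating day 0 to DIV 12, with dosing renewed at DIV 5 and 9. Recordings at DIV 5, 7, 9, 12 were collapsed by trapezoidal AUC, loss-of-signal fit vs DMSO.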
# [10] = CCTE_Shafer_MEA_dev_network_spike_peak: CCTE's Neural Network Formation Assay for Mean Number of Electrodes in Network Spike, Shafer Lab (AID 2284049);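 further: fitted for loss of signal meaning fewer electrodes in network spikes than DMSO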
# How it was run: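 Rat cortical primary culture, 1.5 x 10^5 cells/well, 48-well MEA (16 electrodes/well). Dosing day 0 through DIV 12, full media/compound exchange DIV 5, 9. AxIS adaptive spike detection; AUC over days 5/7/9/12; loss-of-signal vs DMSO.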
# [11] = CCTE_Shafer_MEA_dev_spike_duration_mean: CCTE's Neural Network Formation Assay for Mean Spike Duration, Shafer Lab (AID 2284051);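 further: mean network spike duration pooled as area under curve over DIV 5 to 12 recordings; potency for a decrease in mean network spike duration versus DMSO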
# How it was run: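 Rat cortical primary cultures, 48-well MEA (16 electrodes/well); compound from plating, renewed DIV 5, 9. Network spike duration (AxIS adaptive detector) recorded DIV 5/7/9/12, combined as trapezoidal AUC; loss direction vs DMSO.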
# [12] = CCTE_Shafer_MEA_dev_network_spike_duration_std: CCTE's Neural Network Formation Assay for Standard Deviation of Network Spike Duration, Shafer Lab (AID 2284052);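 further: hits are decreases in network spike duration SD versus DMSO vehicle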
# How it was run: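 Rat cortical cultures, 1.5 x 10^5 cells/well, exposed continuously from plating to DIV 12 with media/compound renewal at DIV 5, 9. Spontaneous activity recorded DIV 5/7/9/12, AxIS adaptive spike detector; AUC across days; negative direction vs DMSO.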
# [13] = CCTE_Shafer_MEA_dev_per_network_spike_spike_number_mean: CCTE's Neural Network Formation Assay for Mean Number of Spikes in a Network Spike, Shafer Lab (AID 2284053);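 further: fitted as decrease in spikes per network spike relative to DMSO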
# How it was run: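 Rat cortical primary cultures on 48-well MEA; compound from day 0, re-dosed with full media change DIV 5, 9. Recorded DIV 5, 7, 9, 12; spikes in 0.05 s window at network-spike peak ÷ total network spikes; AUC; loss vs DMSO.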
# [14] = CCTE_Shafer_MEA_dev_per_network_spike_spike_percent: CCTE's Neural Network Formation Assay for Percent of Spikes in a Network Spike, Shafer Lab (AID 2284054)
# How it was run: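 Metric: fraction of spikes falling in a 0.05 s window at network-spike peaks. Recordings were made on days 5, 7, 9 and 12 and collapsed by trapezoidal AUC. Cultures were rat cortical neurons on MEA plates, dosed continuously from plating, re-dosed at media changes.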
# [15] = CCTE_Shafer_MEA_dev_mutual_information_norm: CCTE's Neural Network Formation Assay for Mutual Information Normalization, Shafer Lab (AID 2284091);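 further: mutual information between electrodes summarised as area under curve across four recording days; potency is for a decrease in mutual information relative to DMSO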
# How it was run: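 Shared information across electrodes, tracked on days 5, 7, 9 and 12 of network development and collapsed as trapezoidal area under the curve. Rat cortical cultures were treated continuously from plating, with treatment renewed at feeds on DIV 5 and 9; DMSO baseline, negative-direction fit.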
# [16] = CCTE_Shafer_MEA_dev_correlation_coefficient_mean: CCTE's Neural Network Formation Assay for Mean Correlation Coefficient, Shafer Lab (AID 2284093);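 further: well mean pairwise spike train correlation integrated as AUC over recording days 5 to 12; potency fitted for loss of correlation relative to DMSO vehicle wells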
# How it was run: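 Rat cortical cultures, 1.5 x 10^5 cells/well, dosed from day 0 for 12 days. Spontaneous spikes recorded DIV 5/7/9/12; electrode-pair correlation coefficients averaged, AUC taken. Fit in loss direction vs DMSO.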
# [17] = UKN2_HCS_IMR90_neural_migration: University of Konstanz (UKN) Leist Lab Neural Crest Cell Migration Assay in human induced IMR90 Pluripotent Stem Cells (UKN2) (AID 2284204); conditions: actives raise or lower the signal
# How it was run: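 High-content imaging of calcein-AM and Hoechst stained cells quantifies migration into a stopper-defined gap after 24 h compound exposure. Neural crest cells from IMR90 iPSC migrated 24 h in EGF/FGF N2-S medium before dosing; DMSO baseline.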
# [18] = IUF_NPC1b_proliferation_BrdU_72hr: Leibniz Research Institute for Environmental Medicine (IUF) 72-hour Neural Progenitor Cell Bromodeoxyuridine (BrdU) Proliferation Assay (NPC1b) (AID 2284207)
# How it was run: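 Human fetal cortex-derived (GW 16-19) neural progenitor spheres, 0.25-0.35 mm, one per well in EGF/FGF proliferation medium, exposed to compound for 72 h at 37C, pH 7.2-7.6. BrdU incorporation over the final 16 h read by luminescence ELISA, relative to DMSO.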
# [19] = IUF_NPC1a_proliferation_area_72hr: Leibniz Research Institute for Environmental Medicine (IUF) 72-hour Neural Progenitor Cell Proliferation Area Assay (NPC1a) (AID 2284208)
# How it was run: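 Measured in 3D suspension: each well held one primary hNPC sphere grown with EGF and FGF at pH 7.2-7.6. Compound stayed on for 72 h, then area was imaged; spheres lacking growth factors defined reduced proliferation.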
# [20] = IUF_NPC1_viability_72hr: Viability Assessment at 72 hours in the Leibniz Research Institute for Environmental Medicine (IUF) Neural Progenitor Cell Proliferation Assay (NPC1) (AID 2284209)
# How it was run: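 Spheres of primary human neural progenitors were plated singly in proliferation medium and treated for 72 h. Mitochondrial reduction of resazurin was then measured by fluorescence and analysed against DMSO controls.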
# [21] = CCTE_Mundy_HCI_Cortical_Synap_Neur_Matur_NeuriteSpotCountPerNeuriteLength: CCTE's Synaptogenesis and Neurite Maturation Assay in rat cortical cells for Neurite Spot Count per Neurite Length, Mundy Lab (AID 2284210)
# How it was run: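 Synaptophysin spots per unit neurite length, measured by automated imaging of MAP2/synaptophysin/Hoechst-stained neurons. Cultures from rat cortex received chemical at DIV 7 with media change through DIV 12; glial growth arrested by AraC at DIV 5; DMSO baseline.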
# [22] = CCTE_Mundy_HCI_Cortical_Synap_Neur_Matur_BPCount: CCTE's Synaptogenesis and Neurite Maturation Assay in rat cortical cells for Branch Point Count, Mundy Lab (AID 2284211)
# How it was run: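 HCI read-out of branch points from MAP2/synaptophysin/Hoechst immunofluorescence; rat cortical cultures, AraC DIV 5, dosing DIV 7, fixed DIV 12; fit in positive direction vs DMSO baseline.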
# [23] = CCTE_Mundy_HCI_Cortical_NOG_NeuriteCount: CCTE's Neurite Outgrowth Assay in rat cortical cells for Neurite Count, Mundy Lab (AID 2284212);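 further: cells fixed about two days after chemical exposure began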
# How it was run: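 Rat cortical primary cells; compound added 2 h post-plating, 1/10 dilution of working solution. Anti-betaIII-tubulin/AF488 ICC; ArrayScan neurite count vs DMSO.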
# [24] = CCTE_Mundy_HCI_Cortical_NOG_NeuriteLength: CCTE's Neurite Outgrowth Assay in rat cortical cells for Neurite Length, Mundy Lab (AID 2284213);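 further: neurites imaged about 48 to 50 h after chemical exposure began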
# How it was run: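 First, rat primary cortical cells were plated and, 2 h later, given test chemical as a 1/10 dilution. Finally, βIII-tubulin immunostaining enabled automated imaging of neurite length.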
# [25] = CCTE_Mundy_HCI_Cortical_Synap_Neur_Matur_NeuriteLength: CCTE's Synaptogenesis and Neurite Maturation Assay in rat cortical cells for Neurite Length, Mundy Lab (AID 2284214)
# How it was run: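 Cultures of rat primary cortical cells received chemical at DIV 7 and were fixed at DIV 12, after glial arrest with AraC at DIV 5. Neurite length was measured by automated imaging of MAP2 immunofluorescence.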
smiles,measurement,setting,value
CC1(C)[C@H](C=C(Cl)Cl)[C@H]1C(=O)OCc1c(F)c(F)cc(F)c1F,AC50,[1],23.4 µM (active)
same,AC50,[2],23.1 µM (active)
same,AC50,[3],23 µM (active)
same,AC50,[4],23.7 µM (active)
same,AC50,[5],23.3 µM (active)
same,AC50,[6],13.7 µM (active)
same,AC50,[7],9.92 µM (active)
same,AC50,[8],13.9 µM (active)
same,outcome,[9],inactive
same,AC50,[10],16.7 µM (active)
same,AC50,[11],22.8 µM (active)
same,outcome,[12],inactive
same,AC50,[13],13.1 µM (active)
same,AC50,[14],12.8 µM (active)
same,AC50,[15],13.4 µM (active)
same,AC50,[16],10.7 µM (active)
same,outcome,[17],inactive
same,AC50,[18],0.897 µM (active)
same,outcome,[19],inactive
same,outcome,[20],inactive
same,AC50,[21],12.9 µM (active)
same,AC50,[22],9.4 µM (active)
same,AC50,[23],80.1 µM (active)
same,AC50,[24],78.2 µM (active)
same,AC50,[25],9.91 µM (active)
